Data published in PubChem BioAssay AID1028 (SRMLSC, 2008).
Measured potencies and affinities stand elsewhere. Active and inactive are the calls of the source.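 How the source made its calls: active means enzyme inhibitor confirmed by dose series, half-maximal inhibitory concentration at most 40 µM; inactive means the rest.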

biological target: diphosphomevalonate decarboxylase (Streptococcus pneumoniae D39) (UniProt Q9FD53); assay: diphosphomevalonate decarboxylase inhibitor confirmation – biochemical, cuvette format, coupled NADH fluorescence (AID 1028); conditions: purified DPM-DC, rate, at 50 µM, active compounds read high

inhibition, inactive:
O=C(NC1CC1)c1ccccc1-n1sc2ccccc2c1=O 8%, COc1ccc2nc(-c3ccncc3)oc2c1 4.83%, Cc1cccc(-c2nc3ccccc3o2)c1 5.31%, Cc1ccc(-c2nc3cc(N)ccc3o2)cc1F 16%, Nc1ccc2oc(-c3cccc(Cl)c3)nc2c1 8.07%, COc1ccc2oc(-c3ccncc3)nc2c1 -0.2%, COc1ccc(-c2nc3cc(N)ccc3o2)cc1 13.2%, CN(C)C(=O)c1ccccc1-n1sc2ccccc2c1=O 16.7%, Nc1ccc2oc(-c3ccc(Cl)cc3)nc2c1 12.8%, Fc1cccc(-c2nc3ccccc3o2)c1 4.51%, COc1ccccc1-c1nc2cc(N)ccc2o1 14.5%, Cc1ccc(C)c(-c2nc3ccc(N)cc3o2)c1 13%, O=C(c1ccccc1-n1sc2ccccc2c1=O)N1CCCC1 16.1%, Cc1ccc(C)c(-c2nc3ccccc3o2)c1 -0.27%, Clc1cccc(-c2nc3ccccc3o2)c1 1.68%, Cc1ccc(C)c(-c2nc3cc(N)ccc3o2)c1 0.87%, Nc1ccc2oc(-c3ccc(F)cc3)nc2c1 13.4%, O=C(c1ccccc1-n1sc2ccccc2c1=O)N1CCOCC1 13.7%, COc1ccc2oc(-c3cccc([N+](=O)[O-])c3)nc2c1 7.59%, Cc1ccc(C)c(-c2nc3cccc(N)c3o2)c1 -0.39%, COc1ccc2oc(-c3ccc(N)cc3)nc2c1 7.74%, COc1ccc2oc(-c3cc(C)ccc3C)nc2c1 2.66%, COc1ccc2nc(-c3cc(OC)c(OC)c(OC)c3)oc2c1 3.99%, COc1ccc(-c2nc3ccccc3o2)cc1 6.86%
